# Data: PubChem BioAssay (NCI)
# About 79,000 compounds went through this panel and 15% of them were active in at least one assay; those are over-represented in the sample as a whole. Unmarked numbers belong to inactive results. The source made the active and inactive calls. Cut-off read from the data, not from the text of the source: active = growth inhibition above about 70%; inactive = the rest.
# Columns and labels:
# [1] = NCI Yeast Anticancer Drug Screen. Data for the rad52 strain (AID 147);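 note: 0% = growth of vehicle-treated control cultures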; details: S. cerevisiae rad52 mutant growth inhibition, active compounds read high
# How it was run: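 Yeast strain carrying a DNA damage repair alteration was exposed to test compounds. Growth inhibition was measured relative to vehicle-treated controls.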
# [2] = NCI Yeast Anticancer Drug Screen. Data for the wt1 strain (AID 149);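 note: 0% = growth of vehicle-treated wt1 cultures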; details: S. cerevisiae wt1 strain (SPY 50644) growth inhibition, active compounds read high
# How it was run: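 wt1 yeast, compound-treated; % growth inhibition vs vehicle control.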
# [3] = NCI Yeast Anticancer Drug Screen. Data for the mgt1 strain (AID 153); details: S. cerevisiae mgt1 mutant growth inhibition, active compounds read high
# How it was run: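 Yeast mgt1 strain (DNA repair/cell-cycle alteration panel) exposed to compounds; growth inhibition measured relative to vehicle-treated controls.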
# [4] = NCI Yeast Anticancer Drug Screen. Data for the rad50 strain (AID 155);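 note: 0% = growth of vehicle-only cultures of the same strain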; details: S. cerevisiae rad50 strain growth inhibition, active compounds read high
# How it was run: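 Genetically altered yeast (DNA repair pathway); compound treatment; growth inhibition vs vehicle ctrl.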
# [5] = NCI Yeast Anticancer Drug Screen. Data for the mec2-1 strain (AID 157); details: S. cerevisiae mec2-1 strain, active compounds read high
# How it was run: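 mec2-1 yeast strain, carrying an alteration in DNA damage repair or cell cycle control, was exposed to compounds; growth inhibition was measured relative to vehicle-treated controls.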
# [6] = NCI Yeast Anticancer Drug Screen. Data for the rad14 strain (AID 159);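 note: 0% = growth of vehicle-treated control cultures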; details: S. cerevisiae rad14 strain growth inhibition, active compounds read high
# How it was run: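 Test compounds were applied to a repair-deficient yeast strain. Its growth was then compared with that of cultures given vehicle alone, and inhibition was expressed relative to those controls.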
# [7] = NCI Yeast Anticancer Drug Screen. Data for the sgs1 mgt1 strain (AID 161);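 note: 0% = growth of cultures given vehicle only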; details: S. cerevisiae sgs1 mgt1 strain, active compounds read high
# How it was run: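 Growth of a repair-deficient yeast mutant was monitored after compound treatment and expressed as inhibition relative to vehicle-treated cultures.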
# [8] = NCI Yeast Anticancer Drug Screen. Data for the CLN2oe strain (AID 163);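 note: 0% = growth of vehicle-only control cultures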; details: S. cerevisiae CLN2oe strain, active compounds read high
# How it was run: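 Yeast cells carrying a defined cell-cycle control alteration were exposed to test compounds. Growth inhibition was scored against vehicle-treated control cultures.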
# [9] = NCI Yeast Anticancer Drug Screen. Data for the cln2 rad14 strain (AID 165);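 note: 0% = growth equal to vehicle treated cultures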; details: S. cerevisiae cln2 rad14 strain, active compounds read high
# How it was run: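 Yeast carrying cln2 and rad14 alterations (cell cycle control and DNA damage repair) were exposed to compounds. Growth inhibition was measured against vehicle-treated controls.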
# [10] = NCI Yeast Anticancer Drug Screen. Data for the bub3 strain (AID 167); details: S. cerevisiae bub3 mutant strain, active compounds read high
# How it was run: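 Yeast carrying a defined mutation is treated with each compound, and growth is compared with that of vehicle-exposed cells to give inhibition.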
# [11] = NCI Yeast Anticancer Drug Screen. Data for the wt2 strain (AID 169);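 note: 0% = growth of vehicle-treated yeast cultures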; details: S. cerevisiae wt2 strain growth inhibition, active compounds read high
# How it was run: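 Yeast cells were exposed to test compounds, and growth inhibition was measured relative to vehicle-treated controls.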
# [12] = NCI Yeast Anticancer Drug Screen. Data for the mlh1 strain (AID 171);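 note: 0% = growth of vehicle-treated control cultures of the same strain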; details: S. cerevisiae mlh1 strain growth inhibition, active compounds read high
# How it was run: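 Yeast carrying a defined genetic alteration in DNA damage repair or cell cycle control were exposed to test compounds. Growth inhibition was measured relative to vehicle-treated controls.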
# [13] = NCI Yeast Anticancer Drug Screen. Data for the sgs1 strain (AID 173);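 note: 0% = growth of vehicle-only control cultures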; details: S. cerevisiae sgs1 mutant, active compounds read high
# How it was run: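 Yeast mutant strains carrying defined defects in DNA damage repair or cell cycle control were exposed to test compounds. Growth inhibition was scored against vehicle-treated controls.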
# [14] = NCI Yeast Anticancer Drug Screen. Data for the mlh1 rad18 strain (AID 175); details: S. cerevisiae mlh1 rad18 strain growth inhibition, active compounds read high
# How it was run: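 Growth inhibition of the yeast strain was measured after compound exposure and expressed relative to vehicle-treated controls. The strain carries defined defects in DNA damage repair.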
# [15] = NCI Yeast Anticancer Drug Screen. Data for the rad18 strain (AID 177); details: S. cerevisiae rad18 mutant growth inhibition, active compounds read high
# How it was run: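 Yeast carrying a defined DNA damage repair alteration were exposed to compounds. Growth inhibition was expressed relative to vehicle-treated controls.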
# [16] = at 5.0 µM (retest, dose inferred, filed as 0.5)
# [17] = at 50.0 µM (retest, dose inferred, filed as 5.0)
compound,measurement,setting,value
O=C1C2CC[C@@H]3C(=O)C(Cl)(Cl)[C@@H]3CCC2C1(Cl)Cl (stereo partly drawn),growth inhibition,[1]; at 1.2 µM,12%
same,growth inhibition,[1]; at 3.7 µM,25%
same,growth inhibition,[1]; at 11.0 µM,46%
same,growth inhibition,[1]; at 33.0 µM,69%
same,growth inhibition,[1]; at 100.0 µM,76% (active)
same,growth inhibition,[2]; at 1.2 µM,0%
same,growth inhibition,[2]; at 3.7 µM,1%
same,growth inhibition,[2]; at 11.0 µM,2%
same,growth inhibition,[2]; at 33.0 µM,9%
same,growth inhibition,[2]; at 100.0 µM,12%
same,growth inhibition,[3]; at 1.2 µM,-2%
same,growth inhibition,[3]; at 3.7 µM,-1%
same,growth inhibition,[3]; at 11.0 µM,8%
same,growth inhibition,[3]; at 33.0 µM,-2%
same,growth inhibition,[3]; at 100.0 µM,4%
same,growth inhibition,[4]; at 1.2 µM,5%
same,growth inhibition,[4]; at 3.7 µM,12%
same,growth inhibition,[4]; [16],19%
same,growth inhibition,[4]; at 11.0 µM,-2%
same,growth inhibition,[4]; at 33.0 µM,33%
same,growth inhibition,[4]; [17],70% (active)
same,growth inhibition,[4]; at 50.0 µM,83.3% (active)
same,growth inhibition,[4]; at 100.0 µM,37%
same,growth inhibition,[5]; at 1.2 µM,2%
same,growth inhibition,[5]; at 3.7 µM,6%
same,growth inhibition,[5]; [16],-2%
same,growth inhibition,[5]; at 11.0 µM,11%
same,growth inhibition,[5]; at 33.0 µM,21%
same,growth inhibition,[5]; [17],49%
same,growth inhibition,[5]; at 50.0 µM,81.9% (active)
same,growth inhibition,[5]; at 100.0 µM,24%
same,growth inhibition,[6]; at 1.2 µM,0%
same,growth inhibition,[6]; at 3.7 µM,3%
same,growth inhibition,[6]; at 11.0 µM,6%
same,growth inhibition,[6]; at 33.0 µM,13%
same,growth inhibition,[6]; at 100.0 µM,22%
same,growth inhibition,[7]; [16],18%
same,growth inhibition,[7]; [17],67%
same,growth inhibition,[7]; at 50.0 µM,84.6% (active)
same,growth inhibition,[8]; at 1.2 µM,3%
same,growth inhibition,[8]; at 3.7 µM,0%
same,growth inhibition,[8]; at 11.0 µM,5%
same,growth inhibition,[8]; at 33.0 µM,10%
same,growth inhibition,[8]; at 100.0 µM,20%
same,growth inhibition,[9]; [16],2%
same,growth inhibition,[9]; [17],22%
same,growth inhibition,[9]; at 50.0 µM,78.8% (active)
same,growth inhibition,[10]; at 1.2 µM,1%
same,growth inhibition,[10]; at 3.7 µM,2%
same,growth inhibition,[10]; [16],-30%
same,growth inhibition,[10]; at 11.0 µM,12%
same,growth inhibition,[10]; at 33.0 µM,10%
same,growth inhibition,[10]; [17],10%
same,growth inhibition,[10]; at 50.0 µM,70.8% (active)
same,growth inhibition,[10]; at 100.0 µM,11%
same,growth inhibition,[11]; at 1.2 µM,1%
same,growth inhibition,[11]; at 3.7 µM,3%
same,growth inhibition,[11]; at 11.0 µM,7%
same,growth inhibition,[11]; at 33.0 µM,10%
same,growth inhibition,[11]; at 100.0 µM,14%
same,growth inhibition,[12]; at 1.2 µM,1%
same,growth inhibition,[12]; at 3.7 µM,1%
same,growth inhibition,[12]; at 11.0 µM,4%
same,growth inhibition,[12]; at 33.0 µM,10%
same,growth inhibition,[12]; at 100.0 µM,9%
same,growth inhibition,[13]; at 1.2 µM,-21%
same,growth inhibition,[13]; at 3.7 µM,20%
same,growth inhibition,[13]; at 11.0 µM,33%
same,growth inhibition,[13]; at 33.0 µM,51%
same,growth inhibition,[13]; at 100.0 µM,53%
same,growth inhibition,[14]; [16],31%
same,growth inhibition,[14]; [17],88% (active)
same,growth inhibition,[14]; at 50.0 µM,79.2% (active)
same,growth inhibition,[15]; at 1.2 µM,59%
same,growth inhibition,[15]; at 3.7 µM,85% (active)
same,growth inhibition,[15]; at 11.0 µM,94% (active)
same,growth inhibition,[15]; at 33.0 µM,95% (active)
same,growth inhibition,[15]; at 100.0 µM,96% (active)
